Assay results from PubChem BioAssay AID590 (National Center for Advancing Translational Sciences (NCATS), 2007).
The campaign covered roughly 59,000 compounds. About 6,500 (11%) were called active. About 15% were inconclusive and are not listed. No stated cut-off is given here; in the data, active means max dye-equivalent concentration above about 10 nM; inconclusive means mostly about 1.1 nM to 9.6 nM; inactive means weaker than that. Only a selection was taken, and actives are over-represented in it overall.

Experiment: qHTS Assay for Spectroscopic Profiling in A350 Spectral Region
Conditions: Compound autofluorescence, 340/450 nm, Alexa 350 dye-equivalents; active compounds read high

Compound | max dye-equivalent concentration
Cc1ccc(-c2csc3nnc(SCC(=O)NCc4ccco4)n23)cc1 | inactive
COc1ccc(CNc2ncnc3ccc(-c4cccnc4)cc23)c(OC)c1 | inactive
O=C(NC1CCCCC1)n1c(=O)oc2cc(S(=O)(=O)N3CCCCC3)ccc21 | inactive
Cc1cccc(-n2c(N)cc(=O)nc2SC(C)C(=O)NC2CCCCC2)c1 (configuration not stated) | inactive
COc1ccc(C(=O)N/N=C2/C(=O)c3c(C)cc(C)cc3CC2(C)C)cc1 | inactive
CC1=C(C(=O)Nc2ccc(Cl)cc2)C(c2ccco2)NC(=O)N1 (configuration not stated) | inactive
Cc1nnc2sc(-c3ccco3)nn12 | inactive
Cc1ccc(S(=O)(=O)N2CCC(C(=O)OCC(=O)N3CC(=O)Nc4ccccc43)CC2)cc1 | inactive
O=S1(=O)CC(NCc2ccccc2)C(Nc2ccc(Cl)cc2)C1 (configuration not stated) | inactive
CCn1c(CNc2ccc(OC)cc2)nnc1SCC(=O)c1ccc(OC)cc1 | inactive
Cc1ccc(F)cc1NC(=O)c1cccc(N(C)C)c1 | inactive
COc1cccc(NC(=O)c2ccccc2SC)c1 | inactive
CC1CCc2c(sc(NC(=O)c3ccc(Cn4cc(Br)cn4)o3)c2C(N)=O)C1 (configuration not stated) | 110 nM (active)
CCn1c(=N)c(C(=O)NCCCOC)cc2c(=O)n3cccc(C)c3nc21 | 20000 nM (active)
Cn1c(=O)cc(SCC(=O)N2CCN(C(=O)c3ccco3)CC2)c2ccccc21 | inactive
Cc1ccc(O)c(NC(=O)COc2cc(C)ccc2C)c1 | inactive
COc1ccc(S(=O)(=O)N2CCCC(C(=O)N3CCN(C)CC3)C2)cc1C (configuration not stated) | inactive
O=S(=O)(NCc1ccc2c(c1)OCO2)c1cccc2nsnc12 | inactive
CCOC(=O)c1[nH]c2ccc(OC)cc2c1NC(=O)CCN1CCN(Cc2ccccc2)CC1 | 64 nM (active)
COc1ccccc1Nc1nc(N)nc(CN(C)C2CCCCC2)n1 | inactive
COc1cccc(Oc2ccc(N)cc2)c1 | inactive
CS(=O)(=O)N(Cc1nc2sc3c(c2c(=O)[nH]1)CCCC3)C1CCCCC1 | 44 nM (active)
CC(C)NS(=O)(=O)c1ccc(CCC(=O)N2CCOCC2)cc1 | inactive
COc1cc(C(=O)N(Cc2ccc(N(C)C)cc2)C2CCS(=O)(=O)C2)cc(OC)c1OC (configuration not stated) | inactive
CCOC(=O)C1CCCCN1Cc1ccc(OC)c(OC)c1OC (configuration not stated) | inactive
C=CCn1c(SCn2nnc3ccccc3c2=O)nnc1-c1ccc(Cl)cc1 | inactive
O=C(O)[C@@H]1[C@@H](C(=O)O)[C@]23C[C@@]2(C(=O)O)[C@]2(C(=O)O)CCC3=C3CCCC312 | inactive
